Assay in all cases: DAPPL (digital affinity profiling via proximity ligation, sequencing); 10 mM Tris-HCl pH 7.5, 50 mM NaCl, 1 mM DTT, 4% glycerol, room temperature, 30 min; GST-TFs on glutathione beads, 16-mer random dsDNA library, 0.1% formaldehyde crosslink after washing; high values mean tight binding
Holding throughout (details): protein: recombinant; tags: N-terminal GST; dsDNA, one strand shown

One test concerns the target T1, FLI1 (Homo sapiens, UniProt Q01543 1-452).
T1 sequence: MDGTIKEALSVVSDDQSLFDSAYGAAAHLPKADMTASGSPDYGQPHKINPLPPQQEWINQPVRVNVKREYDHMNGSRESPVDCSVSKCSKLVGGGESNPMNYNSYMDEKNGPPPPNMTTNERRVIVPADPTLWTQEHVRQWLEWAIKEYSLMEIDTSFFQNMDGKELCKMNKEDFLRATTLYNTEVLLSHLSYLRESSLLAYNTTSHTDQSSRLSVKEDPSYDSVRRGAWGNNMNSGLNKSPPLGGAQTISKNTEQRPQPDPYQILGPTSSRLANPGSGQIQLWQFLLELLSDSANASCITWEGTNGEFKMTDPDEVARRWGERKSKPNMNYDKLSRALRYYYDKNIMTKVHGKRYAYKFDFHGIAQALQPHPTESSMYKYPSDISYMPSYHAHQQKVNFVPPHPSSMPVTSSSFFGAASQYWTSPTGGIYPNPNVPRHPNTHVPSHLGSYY
An outline of the steps: (§1)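 Pools of DNA-barcoded human transcription factors, expressed in yeast as GST fusions on glutathione beads and combined with a tag-only sample, were incubated with 200 nmole of a 16-mer random double-stranded DNA library. Incubation took 30 min at room temperature in Tris/NaCl/DTT/glycerol buffer and was followed by washing, 0.1% formaldehyde crosslinking, proximity ligation (BsaI/T4 ligase, 1 h, 37 °C), PCR amplification and sequencing on an Illumina NextSeq500. Binding signal is the ratio of a hexamer's read frequency for a factor to its frequency for the tag-only sample.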

For another test, the target named is T2, ELK1 (Homo sapiens, UniProt P19419 1-428).
T2 sequence: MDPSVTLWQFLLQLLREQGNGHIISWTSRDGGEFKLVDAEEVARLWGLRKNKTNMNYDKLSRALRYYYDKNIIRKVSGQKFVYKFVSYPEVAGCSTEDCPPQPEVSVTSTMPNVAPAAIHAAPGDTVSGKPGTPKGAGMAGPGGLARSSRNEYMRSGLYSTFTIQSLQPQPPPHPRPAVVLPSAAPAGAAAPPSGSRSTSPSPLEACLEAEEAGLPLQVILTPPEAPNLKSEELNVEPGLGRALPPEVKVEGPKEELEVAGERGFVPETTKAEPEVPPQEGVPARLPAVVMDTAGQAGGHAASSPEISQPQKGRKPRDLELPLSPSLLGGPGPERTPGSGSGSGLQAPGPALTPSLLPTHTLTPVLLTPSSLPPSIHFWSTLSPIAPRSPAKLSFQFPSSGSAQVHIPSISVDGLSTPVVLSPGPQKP
A digest of the protocol:
as §1

The target in another test is T3, GABPA (Homo sapiens, UniProt Q06546 1-454).
T3 sequence: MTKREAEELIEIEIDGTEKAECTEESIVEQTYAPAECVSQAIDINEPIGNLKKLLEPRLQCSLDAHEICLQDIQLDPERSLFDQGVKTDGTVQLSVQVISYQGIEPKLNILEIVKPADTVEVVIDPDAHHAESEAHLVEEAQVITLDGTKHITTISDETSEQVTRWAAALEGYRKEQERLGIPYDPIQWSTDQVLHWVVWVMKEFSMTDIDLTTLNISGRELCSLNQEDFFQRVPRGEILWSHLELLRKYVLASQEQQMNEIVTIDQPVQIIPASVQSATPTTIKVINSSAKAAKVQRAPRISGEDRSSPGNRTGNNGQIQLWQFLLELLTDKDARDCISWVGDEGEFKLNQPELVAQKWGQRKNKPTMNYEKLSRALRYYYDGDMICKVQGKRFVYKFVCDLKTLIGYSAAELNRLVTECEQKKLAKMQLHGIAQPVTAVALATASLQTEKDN
A digest of the protocol: as §1

For the next test, the target named is T4, ERG (Homo sapiens, UniProt P11308 1-479).
T4 sequence: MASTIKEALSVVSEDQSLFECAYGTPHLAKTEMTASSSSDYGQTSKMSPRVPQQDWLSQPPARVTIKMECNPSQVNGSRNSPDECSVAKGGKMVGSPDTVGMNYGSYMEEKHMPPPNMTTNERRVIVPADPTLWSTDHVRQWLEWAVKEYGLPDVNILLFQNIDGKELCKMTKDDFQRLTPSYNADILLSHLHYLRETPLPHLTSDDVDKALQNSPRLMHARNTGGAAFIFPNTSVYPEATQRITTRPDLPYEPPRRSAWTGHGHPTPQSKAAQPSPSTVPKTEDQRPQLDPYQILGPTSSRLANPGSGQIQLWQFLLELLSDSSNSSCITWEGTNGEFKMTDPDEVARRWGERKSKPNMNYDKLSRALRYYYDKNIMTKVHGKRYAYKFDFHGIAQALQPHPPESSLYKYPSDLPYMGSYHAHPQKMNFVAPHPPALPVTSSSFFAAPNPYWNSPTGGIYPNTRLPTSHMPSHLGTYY
A digest of the protocol:
as §1

Another test concerns the target ELF1 (Homo sapiens, UniProt P32519 1-619). An outline of the steps:
as §1

For the next test, the target named is T5, EHF (Homo sapiens, UniProt Q9NZC4 1-300).
T5 sequence: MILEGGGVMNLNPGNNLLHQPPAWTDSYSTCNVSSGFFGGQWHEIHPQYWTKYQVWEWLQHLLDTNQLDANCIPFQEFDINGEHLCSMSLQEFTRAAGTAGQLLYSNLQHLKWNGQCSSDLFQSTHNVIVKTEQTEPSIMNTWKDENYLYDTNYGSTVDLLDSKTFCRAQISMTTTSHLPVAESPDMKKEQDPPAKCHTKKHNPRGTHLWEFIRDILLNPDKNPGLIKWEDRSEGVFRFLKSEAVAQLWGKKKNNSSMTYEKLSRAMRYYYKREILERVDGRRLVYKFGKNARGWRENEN
A digest of the protocol:
as §1

The next test deals with SPI1 (Homo sapiens, UniProt P17947 1-270). An outline of the steps: as §1
The target of a further test is SPIB (Homo sapiens, UniProt Q01892 1-262). A digest of the protocol:
as §1

Another test has as its target T6, FEV (Homo sapiens, UniProt Q99581 1-238).
T6 sequence: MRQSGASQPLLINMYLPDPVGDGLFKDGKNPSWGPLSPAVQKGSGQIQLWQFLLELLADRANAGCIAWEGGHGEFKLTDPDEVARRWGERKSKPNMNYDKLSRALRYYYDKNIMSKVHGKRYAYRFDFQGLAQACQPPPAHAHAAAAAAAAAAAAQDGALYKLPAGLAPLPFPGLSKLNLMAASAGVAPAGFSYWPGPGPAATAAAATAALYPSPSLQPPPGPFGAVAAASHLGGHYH
A digest of the protocol: as §1

A further test concerns the target ETV5 (Homo sapiens, UniProt P41161 1-510). An outline of the steps: as §1
The target of another test is T7, SPIC (Homo sapiens, UniProt Q8N5J4 1-248).
T7 sequence: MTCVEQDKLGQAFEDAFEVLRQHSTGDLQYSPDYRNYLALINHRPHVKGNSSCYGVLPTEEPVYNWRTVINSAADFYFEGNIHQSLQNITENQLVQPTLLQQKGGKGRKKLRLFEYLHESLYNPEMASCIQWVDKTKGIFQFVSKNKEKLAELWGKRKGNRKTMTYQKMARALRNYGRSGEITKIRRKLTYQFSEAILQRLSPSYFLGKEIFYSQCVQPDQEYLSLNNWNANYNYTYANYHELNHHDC
A digest of the protocol:
as §1

In a further test the target is ELF4 (Homo sapiens, UniProt Q99607 1-663). A digest of the protocol:
as §1

A further test has as its target ETV1 (Homo sapiens, UniProt P50549 1-477). A digest of the protocol:
as §1

Another test has as its target T8, ERF (Homo sapiens, UniProt P50548 1-548).
T8 sequence: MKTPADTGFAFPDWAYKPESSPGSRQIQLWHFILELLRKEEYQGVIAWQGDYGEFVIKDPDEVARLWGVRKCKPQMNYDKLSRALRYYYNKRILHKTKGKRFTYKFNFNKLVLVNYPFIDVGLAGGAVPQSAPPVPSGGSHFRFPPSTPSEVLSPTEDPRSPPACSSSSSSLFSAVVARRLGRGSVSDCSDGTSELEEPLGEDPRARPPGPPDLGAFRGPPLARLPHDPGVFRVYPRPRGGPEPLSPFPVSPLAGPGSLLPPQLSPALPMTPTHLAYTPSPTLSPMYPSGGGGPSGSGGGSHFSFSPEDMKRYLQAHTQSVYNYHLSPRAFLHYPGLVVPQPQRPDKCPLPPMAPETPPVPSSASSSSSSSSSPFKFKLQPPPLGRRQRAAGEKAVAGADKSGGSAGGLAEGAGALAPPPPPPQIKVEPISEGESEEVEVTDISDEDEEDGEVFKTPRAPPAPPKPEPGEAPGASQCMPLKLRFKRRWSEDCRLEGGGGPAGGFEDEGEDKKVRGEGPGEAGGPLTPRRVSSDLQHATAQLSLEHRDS
An outline of the steps: as §1

The next test deals with T9, ETV3L (Homo sapiens, UniProt Q6ZN32 1-361).
T9 sequence: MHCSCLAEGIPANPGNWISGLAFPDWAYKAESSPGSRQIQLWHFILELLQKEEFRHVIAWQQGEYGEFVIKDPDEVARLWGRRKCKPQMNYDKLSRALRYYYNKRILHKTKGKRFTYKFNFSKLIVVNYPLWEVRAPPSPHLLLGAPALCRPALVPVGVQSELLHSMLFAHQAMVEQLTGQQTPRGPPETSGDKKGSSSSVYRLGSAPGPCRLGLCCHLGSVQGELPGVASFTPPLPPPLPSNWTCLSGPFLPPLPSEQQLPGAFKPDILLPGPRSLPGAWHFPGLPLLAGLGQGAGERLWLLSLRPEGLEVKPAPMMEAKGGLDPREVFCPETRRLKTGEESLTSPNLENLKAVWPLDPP
An outline of the steps: as §1

The next test deals with T10, ETS2 (Homo sapiens, UniProt P15036 1-469).
T10 sequence: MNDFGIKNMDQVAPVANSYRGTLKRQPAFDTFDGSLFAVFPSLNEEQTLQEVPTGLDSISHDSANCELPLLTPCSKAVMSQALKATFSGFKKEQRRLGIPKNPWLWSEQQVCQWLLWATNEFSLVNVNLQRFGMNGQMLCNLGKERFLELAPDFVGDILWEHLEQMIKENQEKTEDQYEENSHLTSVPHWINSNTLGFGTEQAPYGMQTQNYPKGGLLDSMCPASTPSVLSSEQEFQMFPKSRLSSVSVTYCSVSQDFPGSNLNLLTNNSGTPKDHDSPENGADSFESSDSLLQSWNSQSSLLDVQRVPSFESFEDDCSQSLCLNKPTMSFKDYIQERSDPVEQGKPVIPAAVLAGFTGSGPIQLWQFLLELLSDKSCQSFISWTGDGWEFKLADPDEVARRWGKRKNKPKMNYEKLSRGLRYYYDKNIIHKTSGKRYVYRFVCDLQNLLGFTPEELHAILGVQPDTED
An outline of the steps:
as §1

The target of another test is T11, SPDEF (Homo sapiens, UniProt O95238 1-335).
T11 sequence: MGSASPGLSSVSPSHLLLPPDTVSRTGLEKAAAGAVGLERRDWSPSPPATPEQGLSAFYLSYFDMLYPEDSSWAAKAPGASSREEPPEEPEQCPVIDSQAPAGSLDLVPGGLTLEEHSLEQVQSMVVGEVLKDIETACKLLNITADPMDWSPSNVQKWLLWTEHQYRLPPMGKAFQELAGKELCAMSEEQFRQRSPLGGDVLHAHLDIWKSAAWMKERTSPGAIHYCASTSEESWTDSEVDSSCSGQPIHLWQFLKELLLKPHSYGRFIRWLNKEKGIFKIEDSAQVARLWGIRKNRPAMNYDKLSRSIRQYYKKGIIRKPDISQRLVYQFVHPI
An outline of the steps: as §1

The target in the next test is T12, ELF5 (Homo sapiens, UniProt Q9UKW6-2 1-255).
T12 sequence: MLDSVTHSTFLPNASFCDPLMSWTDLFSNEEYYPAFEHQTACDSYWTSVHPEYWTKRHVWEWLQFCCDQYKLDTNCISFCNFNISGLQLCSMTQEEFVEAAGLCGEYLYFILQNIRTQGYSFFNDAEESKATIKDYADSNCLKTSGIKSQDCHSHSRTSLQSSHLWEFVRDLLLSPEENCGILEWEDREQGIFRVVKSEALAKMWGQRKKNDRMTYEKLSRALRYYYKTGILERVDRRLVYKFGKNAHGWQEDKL
An outline of the steps:
as §1

A further test has as its target T13, ETV3 (Homo sapiens, UniProt P41162-2 1-143).
T13 sequence: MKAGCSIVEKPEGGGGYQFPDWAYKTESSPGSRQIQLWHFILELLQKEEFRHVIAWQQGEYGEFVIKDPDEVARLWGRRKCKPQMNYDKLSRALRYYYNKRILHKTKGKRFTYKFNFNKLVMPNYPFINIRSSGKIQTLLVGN
An outline of the steps:
as §1

The next test has as its target ETV6 (Homo sapiens, UniProt P41212 1-452). An outline of the steps:
as §1

Chain of ETV1 (P50549 whole entry): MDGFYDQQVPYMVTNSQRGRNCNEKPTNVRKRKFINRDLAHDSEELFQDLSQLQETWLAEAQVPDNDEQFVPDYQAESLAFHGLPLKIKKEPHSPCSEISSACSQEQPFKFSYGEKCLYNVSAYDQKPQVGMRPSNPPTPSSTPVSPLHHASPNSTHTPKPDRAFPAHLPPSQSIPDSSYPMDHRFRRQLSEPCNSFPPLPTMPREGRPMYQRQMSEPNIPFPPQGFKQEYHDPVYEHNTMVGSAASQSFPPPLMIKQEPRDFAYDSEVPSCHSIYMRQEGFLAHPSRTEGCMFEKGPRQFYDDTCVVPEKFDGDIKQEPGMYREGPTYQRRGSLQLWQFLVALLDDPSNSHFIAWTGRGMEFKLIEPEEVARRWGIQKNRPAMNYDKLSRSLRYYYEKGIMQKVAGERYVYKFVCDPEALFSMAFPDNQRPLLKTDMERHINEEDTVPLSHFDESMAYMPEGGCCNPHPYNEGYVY
Chain of ELF4 (Q99607 whole entry): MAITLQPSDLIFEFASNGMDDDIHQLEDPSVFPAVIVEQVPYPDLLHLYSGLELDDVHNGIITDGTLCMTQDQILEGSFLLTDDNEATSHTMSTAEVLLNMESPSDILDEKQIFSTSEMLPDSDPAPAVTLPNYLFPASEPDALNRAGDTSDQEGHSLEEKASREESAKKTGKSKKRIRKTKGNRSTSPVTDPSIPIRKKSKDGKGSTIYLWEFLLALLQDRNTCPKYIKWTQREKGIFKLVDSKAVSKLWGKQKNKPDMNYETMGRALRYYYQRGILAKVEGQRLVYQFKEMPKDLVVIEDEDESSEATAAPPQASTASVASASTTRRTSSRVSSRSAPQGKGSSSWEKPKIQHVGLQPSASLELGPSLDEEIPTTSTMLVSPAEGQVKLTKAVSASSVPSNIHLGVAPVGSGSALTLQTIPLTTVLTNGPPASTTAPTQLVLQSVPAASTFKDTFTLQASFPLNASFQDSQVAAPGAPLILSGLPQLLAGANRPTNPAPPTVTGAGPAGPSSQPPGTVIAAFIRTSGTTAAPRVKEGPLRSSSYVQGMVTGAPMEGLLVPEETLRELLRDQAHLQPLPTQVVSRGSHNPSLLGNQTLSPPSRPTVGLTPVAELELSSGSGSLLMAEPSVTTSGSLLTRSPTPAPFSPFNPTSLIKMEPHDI
Chain of ELF1 (P32519 whole entry): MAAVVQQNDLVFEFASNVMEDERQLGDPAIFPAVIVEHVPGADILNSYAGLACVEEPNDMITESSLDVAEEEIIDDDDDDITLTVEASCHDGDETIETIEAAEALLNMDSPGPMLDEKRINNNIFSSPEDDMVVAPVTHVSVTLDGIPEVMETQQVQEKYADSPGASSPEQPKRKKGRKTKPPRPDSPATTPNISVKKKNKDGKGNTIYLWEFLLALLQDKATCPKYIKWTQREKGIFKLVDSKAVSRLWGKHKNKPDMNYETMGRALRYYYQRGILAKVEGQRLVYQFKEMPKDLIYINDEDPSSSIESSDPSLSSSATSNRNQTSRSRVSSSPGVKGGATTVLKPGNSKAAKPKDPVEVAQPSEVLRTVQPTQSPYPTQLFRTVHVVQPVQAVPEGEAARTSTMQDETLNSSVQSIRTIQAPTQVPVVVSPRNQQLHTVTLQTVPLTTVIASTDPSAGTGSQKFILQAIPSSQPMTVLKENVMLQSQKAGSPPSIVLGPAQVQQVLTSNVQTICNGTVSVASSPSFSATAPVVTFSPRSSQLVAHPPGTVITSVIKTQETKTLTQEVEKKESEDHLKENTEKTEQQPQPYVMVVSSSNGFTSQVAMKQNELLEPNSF
Chain of ETV6 (P41212 whole entry): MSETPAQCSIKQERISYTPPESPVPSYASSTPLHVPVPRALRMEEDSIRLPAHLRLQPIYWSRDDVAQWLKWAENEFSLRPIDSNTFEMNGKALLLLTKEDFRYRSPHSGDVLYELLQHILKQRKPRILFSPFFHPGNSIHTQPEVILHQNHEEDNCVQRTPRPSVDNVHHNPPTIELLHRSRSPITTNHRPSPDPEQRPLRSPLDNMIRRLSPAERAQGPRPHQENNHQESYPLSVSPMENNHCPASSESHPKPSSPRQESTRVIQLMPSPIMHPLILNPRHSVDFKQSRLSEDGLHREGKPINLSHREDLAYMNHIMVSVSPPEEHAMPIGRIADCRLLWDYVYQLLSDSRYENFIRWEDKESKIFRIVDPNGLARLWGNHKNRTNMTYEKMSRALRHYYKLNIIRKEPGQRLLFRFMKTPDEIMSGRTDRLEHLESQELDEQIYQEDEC
Chain of ETV5 (P41161 whole entry): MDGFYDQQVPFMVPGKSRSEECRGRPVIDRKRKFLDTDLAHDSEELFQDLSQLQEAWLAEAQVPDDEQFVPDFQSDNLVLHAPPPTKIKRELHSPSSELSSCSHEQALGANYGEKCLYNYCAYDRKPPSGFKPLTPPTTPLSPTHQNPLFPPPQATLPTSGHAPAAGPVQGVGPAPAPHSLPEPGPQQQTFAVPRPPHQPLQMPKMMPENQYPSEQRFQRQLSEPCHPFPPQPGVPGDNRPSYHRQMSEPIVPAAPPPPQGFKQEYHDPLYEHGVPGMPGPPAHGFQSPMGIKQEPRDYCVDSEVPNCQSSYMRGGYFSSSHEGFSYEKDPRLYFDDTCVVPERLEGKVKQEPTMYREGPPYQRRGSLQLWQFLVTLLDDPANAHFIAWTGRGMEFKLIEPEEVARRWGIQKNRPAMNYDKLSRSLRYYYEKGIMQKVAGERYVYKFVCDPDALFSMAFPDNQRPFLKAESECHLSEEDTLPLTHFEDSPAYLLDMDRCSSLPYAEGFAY
Chain of SPIB (Q01892 whole entry): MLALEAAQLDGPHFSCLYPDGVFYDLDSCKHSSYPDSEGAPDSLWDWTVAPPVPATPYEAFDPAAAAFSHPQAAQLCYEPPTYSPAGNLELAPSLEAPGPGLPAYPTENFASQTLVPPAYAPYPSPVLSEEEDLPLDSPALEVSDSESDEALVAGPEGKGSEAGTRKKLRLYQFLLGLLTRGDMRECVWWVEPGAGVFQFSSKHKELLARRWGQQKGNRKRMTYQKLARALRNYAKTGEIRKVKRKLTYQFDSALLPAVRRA

For ATGGTG, the binding signal in the test with FLI1 was 1.17 fold enrichment (6-mer frequency, TF over GST control); in the test with ELK1, 1.27 fold enrichment (6-mer frequency, TF over GST control); with GABPA it was 1.1 fold enrichment (6-mer frequency, TF over GST control); with ERG it was 1.19 fold enrichment (6-mer frequency, TF over GST control); with ELF1 it was 1.13 fold enrichment (6-mer frequency, TF over GST control); with EHF, 1.17 fold enrichment (6-mer frequency, TF over GST control). Also, the binding signal with SPI1 was 1.07 fold enrichment (6-mer frequency, TF over GST control); with SPIB it was 1.01 fold enrichment (6-mer frequency, TF over GST control); in the test with FEV, 1.06 fold enrichment (6-mer frequency, TF over GST control); with ETV5 it was 1.18 fold enrichment (6-mer frequency, TF over GST control); with SPIC, 1.2 fold enrichment (6-mer frequency, TF over GST control); in the test with ELF4, 1.14 fold enrichment (6-mer frequency, TF over GST control). The binding signal was 1.11 fold enrichment (6-mer frequency, TF over GST control) with ETV1; 1.13 fold enrichment (6-mer frequency, TF over GST control) in the test with ERF; 1.04 fold enrichment (6-mer frequency, TF over GST control) with ETV3L; 1.14 fold enrichment (6-mer frequency, TF over GST control) with ETS2; 1.14 fold enrichment (6-mer frequency, TF over GST control) with SPDEF; 1.02 fold enrichment (6-mer frequency, TF over GST control) with ELF5. Also, the binding signal with ETV3 was 1.04 fold enrichment (6-mer frequency, TF over GST control); with ETV6 it was 1.11 fold enrichment (6-mer frequency, TF over GST control).

Values taken from PMC7862700, “An all-to-all approach to the identification of sequence-specific readers for epigenetic DNA modifications on cytosine”.
